In PubChem BioAssay (NCI):
Compounds without any hit were thinned out: in the full panel of roughly 83,000, 20% have a hit.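 The test compound was applied at a single concentration to cells in 96-well plates for 48 hours, and percent growth was recorded.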 Unmarked numbers belong to inactive results. The source made the active and inactive calls. Rule for the calls: active = growth percent below 10; inactive = the rest.

The compounds below were run on MALME-3M melanoma (assay: NCI-60 one-dose screen, 48 h (100 = growth as untreated, 0 = no growth, -100 = all killed)). Details: 10 µM unless noted.
In the case of `Cc1ccc(-c2ccc(Nc3ccccc3)nn2)cc1S(N)(=O)=O`, the growth is reported as 73.5%.
Compound `Cn1c2c(Cl)c(Cl)ccc2c2c(C#N)c[nH]c(=O)c21` has a growth of 140%.
`C/C(=N/NC(N)=S)C(=O)O` showed a growth of 102%.
`CCCCC[C@H]1C/C=C2/C(=O)C=C[C@@H]2C/C=C\CCCC(=O)O[C@@H](CCCCC)C/C=C2/C(=O)C=C[C@@H]2C/C=C\CCCC(=O)O1` was tested, and the growth was -78.4% (active).
`C#CCn1c(C)cc(C)c(C#N)c1=O` was tested, and the growth was 96.9%.
With `Cc1cc(N2CCCCC2)nc(N(CCNc2ccnc3cc(Cl)ccc23)Cc2ccco2)n1` the growth was 40.2%.
`C[C@@H](C(=O)O)c1ccc2c3cc(Cl)ccc3n(Cc3cc(=O)oc4ccc(Cl)cc34)c2c1` was tested, and the growth was 89.5%.
With `C=C1C(=O)O[C@H]2[C@H]1CC/C(COC(=O)NCc1cc3ccccc3[nH]1)=C\CC[C@@]1(C)O[C@@H]21` the growth was -59.4% (active).
`CCOC(=O)N1CCN(CCCCOc2ccc(C(C)(C)CC)cc2)CC1` was tested, and the growth was 92.3%.
`OCC(CO)(CCl)CCl` was tested, and the growth was 101%.
In the case of `COc1ccc(-c2cc(/C=C/C(=O)c3ccc(N)cc3)[nH]n2)cc1`, the growth is reported as 54.3%.
`CC(C)(C)c1nc(-c2ccc(O)c(O)c2)cs1` was tested, and the growth was 86.8%.
Compound `Brc1ccc(Cn2nnnc2-c2ccn(-c3ccccc3)n2)cc1` has a growth of 103%.
For `COC(=O)C(Cc1ccccc1)n1cc(COc2nc(Cl)nc(Nc3ccc(Cl)cc3)n2)nn1` (configuration not stated), the growth was 89.4%.
`COc1cccc(-c2nn(-c3ccccc3)cc2-c2ccnc(NCCNS(=O)(=O)c3ccccc3)c2)c1` was tested, and the growth was 69.1%.
`Nc1c(C(=O)Nc2cccc3ccccc23)sc2nc3c(cc12)CCCC3` was tested, and the growth was 78%.
With `Cn1cc(-c2csc(-c3cn(CCN)c4ccc(F)cc34)n2)c2cccnc21` the growth was 87.4%.
With `COc1ccc(NC(=S)N/N=C/c2ccccc2SSCCC(=O)OC[C@H]2O[C@H](O)[C@H](O)[C@@H](O)[C@@H]2O)cc1` the growth was 72.7%.
`c1ccc(-c2nc(Nc3ccc(-c4nc5ccccc5[nH]4)cc3)nc(N3CCOCC3)n2)cc1` was tested, and the growth was -77.3% (active).
With `COc1cnc2c(c1)C(=O)c1c-2n(CCCNC2=NCCS2)c(=O)c2cc([N+](=O)[O-])ccc12` the growth was -60.6% (active).
With `OCCNc1nc(Nc2ccc(Cl)c(Cl)c2)nc2ccccc12` the growth was 31.1%.
With `Oc1ccc(CCC2CCCC(CCc3ccc(OCCF)cc3)N2)cc1` (configuration not stated) the growth was 117%.
`Cc1ccsc1-c1ccc2c(c1)COC2(CCCN(C)C)c1ccc(F)cc1` (configuration not stated) was tested, and the growth was -14% (active).
Compound `COc1ccc(NC(=O)c2ccoc2COc2ccccc2)cc1` has a growth of 99.7%.

Each compound was assayed on MDA-MB-231 breast in the same assay as above. Details: 10 µM unless noted.
In the case of `Nc1c(C(=O)Nc2c(Cl)cccc2Cl)sc2nc3c(cc12)CCCC3`, the growth is reported as 82.5%.
Work on `COc1cc2ncnc(Nc3ccc(OCc4cccc(F)c4)c(Cl)c3)c2cc1NC(=O)C1CCCC1` yielded a growth of 84.5%.
For `O=C(N/N=C/c1ccccc1SSc1ccccc1/C=N/NC(=O)c1ccccc1)c1ccccc1`, the growth was 44.7%.
`C[C@@H]1CCCCCCCCC[C@H](O)C(=O)C[C@@H](SC[C@@H](O)C(=O)O)C(=O)O1` was tested, and the growth was 96%.
For `C=C(C)[C@@H]1CC[C@]2(C)[C@H](CC=C3[C@@H]4CC(C)(C)CC[C@]4(C(=O)OC)CC[C@]32C)[C@@]1(C)CC/C(N)=N/O`, the growth was 66.1%.
`C=C(C)[C@@H]1CC[C@]2(C)[C@H](CC=C3[C@@H]4CC(C)(C)CC[C@]4(C=O)CC[C@]32C)[C@@]1(C)CCCN` showed a growth of 75.2%.
`Cc1ccc(/C=C(\C#N)c2cc3ccccc3n2C)cc1` gave a growth of 18.7%.
With `N=C(N)c1ccc(S(N)(=O)=O)cc1` the growth was 110%.
Work on `COc1ccc(-c2cc(=O)oc3ccc(Cl)cc23)cc1F` yielded a growth of 21.8%.
`CCSc1sc(-c2ccc(C)cc2)nc1[P+](c1ccccc1)(c1ccccc1)c1ccccc1` was tested, and the growth was -24.8% (active).
In the case of `COC(=O)[C@]12CC[C@@H](C)[C@H](C)[C@@H]1C1=CC(=O)[C@@H]3[C@@]4(C)C[C@@H](O)[C@H](O)[C@@]5(C)COC(=C45)C[C@@]3(C)[C@]1(C)CC2`, the growth is reported as 45.8%.
With `O=S(=O)(NCCNc1cc(-c2cn(-c3ccccc3)nc2-c2cccc(O)c2)ccn1)c1ccc(Br)cc1` the growth was 4.31% (active).
In the case of `Brc1ccc2[nH]cc(-c3nc(-c4c[nH]c5ncccc45)cs3)c2c1`, the growth is reported as 24.9%.
For `Cc1ccc(-c2ccc(Nc3ccccc3)nn2)cc1S(N)(=O)=O`, the growth was 89.2%.
`Cn1c2c(Cl)c(Cl)ccc2c2c(C#N)c[nH]c(=O)c21` gave a growth of 98.5%.
Compound `C/C(=N/NC(N)=S)C(=O)O` has a growth of 91.1%.
For `CCCCC[C@H]1C/C=C2/C(=O)C=C[C@@H]2C/C=C\CCCC(=O)O[C@@H](CCCCC)C/C=C2/C(=O)C=C[C@@H]2C/C=C\CCCC(=O)O1`, the growth was -50.1% (active).
For `C#CCn1c(C)cc(C)c(C#N)c1=O`, the growth was 101%.
For `N#CC1C(=N)Cc2ccccc2-c2ccccc21` (configuration not stated), the growth was 57.2%.
In the case of `Cc1cc(N2CCCCC2)nc(N(CCNc2ccnc3cc(Cl)ccc23)Cc2ccco2)n1`, the growth is reported as 32.9%.
`C[C@@H](C(=O)O)c1ccc2c3cc(Cl)ccc3n(Cc3cc(=O)oc4ccc(Cl)cc34)c2c1` gave a growth of 106%.
In the case of `C=C1C(=O)O[C@H]2[C@H]1CC/C(COC(=O)NCc1cc3ccccc3[nH]1)=C\CC[C@@]1(C)O[C@@H]21`, the growth is reported as -42.5% (active).
In the case of `CCOC(=O)N1CCN(CCCCOc2ccc(C(C)(C)CC)cc2)CC1`, the growth is reported as 102%.
With `OCC(CO)(CCl)CCl` the growth was 94.8%.
For `COc1ccc(-c2cc(/C=C/C(=O)c3ccc(N)cc3)[nH]n2)cc1`, the growth was 35.7%.
Compound `CC(C)(C)c1nc(-c2ccc(O)c(O)c2)cs1` has a growth of 54.3%.
`Brc1ccc(Cn2nnnc2-c2ccn(-c3ccccc3)n2)cc1` was tested, and the growth was 73.5%.
`COC(=O)C(Cc1ccccc1)n1cc(COc2nc(Cl)nc(Nc3ccc(Cl)cc3)n2)nn1` (configuration not stated) showed a growth of 94%.
With `COc1cccc(-c2nn(-c3ccccc3)cc2-c2ccnc(NCCNS(=O)(=O)c3ccccc3)c2)c1` the growth was 18.4%.
Work on `Nc1c(C(=O)Nc2cccc3ccccc23)sc2nc3c(cc12)CCCC3` yielded a growth of 33.2%.
Compound `Cn1cc(-c2csc(-c3cn(CCN)c4ccc(F)cc34)n2)c2cccnc21` has a growth of 59.9%.
For `COc1ccc(NC(=S)N/N=C/c2ccccc2SSCCC(=O)OC[C@H]2O[C@H](O)[C@H](O)[C@@H](O)[C@@H]2O)cc1`, the growth was 71.1%.
`c1ccc(-c2nc(Nc3ccc(-c4nc5ccccc5[nH]4)cc3)nc(N3CCOCC3)n2)cc1` was tested, and the growth was -63.3% (active).
`COc1cnc2c(c1)C(=O)c1c-2n(CCCNC2=NCCS2)c(=O)c2cc([N+](=O)[O-])ccc12` was tested, and the growth was -58.4% (active).
`OCCNc1nc(Nc2ccc(Cl)c(Cl)c2)nc2ccccc12` was tested, and the growth was 5.57% (active).
In the case of `Oc1ccc(CCC2CCCC(CCc3ccc(OCCF)cc3)N2)cc1` (configuration not stated), the growth is reported as 88.9%.
`Cc1ccsc1-c1ccc2c(c1)COC2(CCCN(C)C)c1ccc(F)cc1` (configuration not stated) was tested, and the growth was 51.1%.
In the case of `COc1ccc(NC(=O)c2ccoc2COc2ccccc2)cc1`, the growth is reported as 95.7%.
